Reference: PubChem BioAssay (Tox21)
Values joined by “and” are separate entries in the source; they are usually repeats but may differ in a detail not shown here. Identical values can stand only once. Results filed as inconclusive are left out. A structure can be active in one record and inactive in another. Active and inactive are the calls of the source. Unless noted, calls come from the whole dose curve.

What was measured:
[1] = Nuclear factor erythroid 2-related factor 2/antioxidant responsive element (Nrf2/ARE) small molecule agonists: qHTS cell viability counter screen in human keratinocytes (AID 1919968; active = well fitted curve in the direction sought with a large enough effect in the repeat runs; an effect the other way counts as inactive or inconclusive; note: nearly all actives have a fitted effect of over 55% in size; note: potency is the fitted concentration of half-maximal effect)
Procedure, shortened: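 KeratinoSens HaCaT cells, 1,500/well, preincubated 5 h, then exposed to compounds in DMSO for 23 h at 37 C/5% CO2. Viability read as CellTiter-Fluor fluorescence after 1 h, in the same wells as the ARE-luciferase read.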

[2] = Nuclear factor erythroid 2-related factor 2/antioxidant responsive element (Nrf2/ARE) small molecule agonists: luciferase reporter gene qHTS assay in human keratinocytes (AID 1919969); note: nearly all actives have a fitted effect of over 35% in size; note: potency is the fitted concentration of half-maximal effect
[3] = biological target: Gonadotropin-releasing hormone receptor (Homo sapiens) (UniProt P30968); experiment: Human gonadotropin-releasing hormone receptor (GnRHR) small molecule agonists, calcium flux assay in GnRHR-HEK293 cells (AID 1920063); note: nearly all actives have a fitted effect of over 35% in size
Gonadotropin-releasing hormone receptor (Homo sapiens), sequence (P30968 whole entry, looked up): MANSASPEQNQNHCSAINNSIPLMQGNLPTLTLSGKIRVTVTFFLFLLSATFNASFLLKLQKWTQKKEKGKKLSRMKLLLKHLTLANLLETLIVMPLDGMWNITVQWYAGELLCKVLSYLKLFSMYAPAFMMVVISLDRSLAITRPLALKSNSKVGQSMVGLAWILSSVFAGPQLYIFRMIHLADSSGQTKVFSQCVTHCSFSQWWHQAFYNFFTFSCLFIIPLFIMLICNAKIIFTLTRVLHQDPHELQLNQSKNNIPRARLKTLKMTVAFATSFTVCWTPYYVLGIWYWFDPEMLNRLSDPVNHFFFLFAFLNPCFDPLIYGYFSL
Procedure, shortened: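 HEK293 cells stably expressing human GnRHR were dye-loaded for 1 h at 37 C. Compound was added in agonist mode and fluorescence (Ex/Em 480/540) recorded kinetically for 3 min. Fifteen concentrations, triplicates.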

[4] = biological target: KiSS-1 receptor (Homo sapiens) (UniProt Q969F8); experiment: Human kisspeptin (KISS1R) small molecule agonists, calcium flux assay in KISS1R-HEK293 cells (AID 1920064; active = well fitted curve in the direction sought with a large enough effect in the repeat runs; an effect the other way counts as inactive or inconclusive)
KiSS-1 receptor (Homo sapiens), sequence (Q969F8 whole entry, looked up): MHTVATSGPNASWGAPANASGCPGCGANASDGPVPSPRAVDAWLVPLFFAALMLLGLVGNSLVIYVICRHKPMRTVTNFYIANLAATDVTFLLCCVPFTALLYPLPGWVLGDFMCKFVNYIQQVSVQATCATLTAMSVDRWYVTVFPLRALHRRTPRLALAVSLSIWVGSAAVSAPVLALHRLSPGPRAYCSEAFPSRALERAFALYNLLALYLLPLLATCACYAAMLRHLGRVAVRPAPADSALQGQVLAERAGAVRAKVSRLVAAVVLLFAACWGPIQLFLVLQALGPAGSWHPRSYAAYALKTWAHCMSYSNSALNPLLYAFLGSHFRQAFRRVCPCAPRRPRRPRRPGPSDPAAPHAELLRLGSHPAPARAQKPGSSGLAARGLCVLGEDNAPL
Procedure, shortened: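 HEK293 cells stably expressing human KISS1R were loaded with calcium dye for 1 h at 37 C, then given compound; fluorescence (Ex/Em 480/540) was read kinetically for 3 min. Fifteen concentrations, triplicate.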

[5] = G protein-coupled receptor (GPCR) small molecule agonists, calcium flux assay: HEK293 wild type cell line counter screen (AID 1920065)
Procedure, shortened: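 Wild-type HEK293 cells plated 18 h, loaded with calcium dye 1 h at 37 C, then compounds added in agonist mode (ATP as positive control). Kinetic fluorescence Ex/Em 480/540 recorded 3 min at 1 sec intervals; 15 concentrations, triplicate.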

[6] = p53 small molecule agonists, cell-based qHTS assay with human liver microsomes: qHTS cell viability counter screen (AID 1963579); note: nearly all actives have a fitted effect of over 45% in size
Procedure, shortened: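 After the 460/530 nm beta-lactamase read, CellTiter-Glo was added to the same wells and luminescence measured after 30 min at room temperature, giving viability of p53RE-bla cells treated 16 h with compounds plus microsomes and NADPH.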

[7] = p53 small molecule agonists, cell-based qHTS assay with rat liver microsomes: qHTS cell viability counter screen (AID 1963580); note: nearly all actives have a fitted effect of over 45% in size
Procedure, shortened: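 In HCT-116 cells carrying a p53 response element-bla reporter, compounds were metabolically activated in situ by rat liver microsomes with NADPH over 16 h. Cell ATP content then served as the cytotoxicity measure.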

[8] = p53 small molecule agonists, cell-based qHTS assay: qHTS cell viability counter screen (AID 1963581); note: nearly all actives have a fitted effect of over 45% in size
Procedure, shortened: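 p53RE-bla HCT-116 cells, compounds added 5 h after plating and incubated 16 h at 37 C. Cytotoxicity measured in the same wells as intracellular ATP by CellTiter-Glo luminescence after 30 min at room temperature.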

[9] = p53 small molecule agonists, cell-based qHTS assay (AID 1963582; active = well fitted activation curve with a large enough effect in the signal ratio in the repeat runs, not every such curve was filed as active; the % refers to the signal ratio)
Procedure, shortened: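 p53RE-bla reporter cells, compounds added in DMSO after 5 h plating, incubated 16 h at 37 C. Beta-lactamase read via 2 h room-temperature LiveBLAzer B/G FRET substrate, fluorescence intensity.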

[10] = biological target: 5-hydroxytryptamine receptor 2A (Homo sapiens) (UniProt P28223); experiment: 5-hydroxytryptamine receptor 2A (HTR2A) small molecule antagonists, cell-based qHTS assay (AID 1963586); note: nearly all actives have a fitted effect of over 45% in size
5-hydroxytryptamine receptor 2A (Homo sapiens), sequence (P28223 whole entry, looked up): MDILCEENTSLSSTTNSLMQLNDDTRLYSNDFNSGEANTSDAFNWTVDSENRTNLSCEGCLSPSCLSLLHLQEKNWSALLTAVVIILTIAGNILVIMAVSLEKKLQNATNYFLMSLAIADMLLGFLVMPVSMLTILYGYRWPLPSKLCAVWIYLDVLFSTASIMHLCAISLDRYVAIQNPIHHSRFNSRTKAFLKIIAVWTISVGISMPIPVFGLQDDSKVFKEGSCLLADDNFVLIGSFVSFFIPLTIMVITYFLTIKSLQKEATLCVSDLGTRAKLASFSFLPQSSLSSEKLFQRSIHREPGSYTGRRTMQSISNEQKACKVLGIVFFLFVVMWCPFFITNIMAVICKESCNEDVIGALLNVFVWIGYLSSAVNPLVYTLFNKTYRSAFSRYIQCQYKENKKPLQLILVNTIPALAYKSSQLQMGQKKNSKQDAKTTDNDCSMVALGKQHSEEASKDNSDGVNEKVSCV
Procedure, shortened: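 Antagonist-mode intracellular calcium assay: DOI (4 nM) added after 5 min compound pre-incubation at room temperature to dye-loaded HTR2A-CHO cells. Fluorescence followed for 3 min, sampled every second.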

[11] = biological target: 5-hydroxytryptamine receptor 2A (Homo sapiens) (UniProt P28223); experiment: 5-hydroxytryptamine receptor 2A (HTR2A) small molecule agonists, cell-based qHTS assay (AID 1963587); note: nearly all actives have a fitted effect of over 30% in size
Procedure, shortened: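 HTR2A-CHO cells, plated 18 h at 37 C/5% CO2, dye-loaded 1 h at 37 C; compounds in DMSO added by pin tool (agonist mode). Intracellular calcium flux read as kinetic fluorescence on FDSS over 2 min at 1 s intervals.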

[12] = biological target: Muscarinic acetylcholine receptor M1 (Homo sapiens) (UniProt P11229); experiment: Cholinergic receptor muscarinic 1 (CHRM1) small molecule antagonists, cell-based qHTS assay (AID 1963588); note: nearly all actives have a fitted effect of over 40% in size
Muscarinic acetylcholine receptor M1 (Homo sapiens), sequence (P11229 whole entry, looked up): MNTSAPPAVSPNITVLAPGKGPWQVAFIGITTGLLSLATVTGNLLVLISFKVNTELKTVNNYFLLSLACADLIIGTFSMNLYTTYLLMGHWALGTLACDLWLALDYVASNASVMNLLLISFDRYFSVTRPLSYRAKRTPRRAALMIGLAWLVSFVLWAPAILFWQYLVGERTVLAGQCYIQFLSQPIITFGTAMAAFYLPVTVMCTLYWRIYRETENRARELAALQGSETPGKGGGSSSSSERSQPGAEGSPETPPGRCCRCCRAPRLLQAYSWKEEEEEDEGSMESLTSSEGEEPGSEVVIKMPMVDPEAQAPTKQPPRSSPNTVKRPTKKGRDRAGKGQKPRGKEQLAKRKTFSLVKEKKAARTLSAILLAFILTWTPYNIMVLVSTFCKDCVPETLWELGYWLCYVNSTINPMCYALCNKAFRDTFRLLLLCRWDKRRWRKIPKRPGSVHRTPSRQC
Procedure, shortened: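 CHRM1-CHO calcium-flux assay, antagonist mode. Cells were seeded 18 h, dye-loaded 1 h at 37 C and given compound for 5 min at RT, then acetylcholine was added at 50nM. FDSS fluorescence was read 3 min; 15 concentrations, three runs.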

[13] = biological target: Muscarinic acetylcholine receptor M1 (Homo sapiens) (UniProt P11229); experiment: Cholinergic receptor muscarinic 1 (CHRM1) small molecule agonists, cell-based qHTS assay (AID 1963589); note: nearly all actives have a fitted effect of over 35% in size
Procedure, shortened: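 CHO cells stably expressing human CHRM1 were loaded with calcium dye for 1 h at 37 C, then compound was added in agonist mode. Intracellular calcium fluorescence was followed kinetically at 1 s intervals. Fifteen concentrations were tested in three independent runs.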

[14] = biological target: Beta-2 adrenergic receptor (Homo sapiens) (UniProt P07550); experiment: Adrenergic beta2 receptor (ADRB2) small molecule antagonists, cell-based qHTS assay (AID 1963592); note: series mostly up to about 92 µM; nearly all actives have a fitted effect of over 50% in size
Beta-2 adrenergic receptor (Homo sapiens), sequence (P07550 whole entry, looked up): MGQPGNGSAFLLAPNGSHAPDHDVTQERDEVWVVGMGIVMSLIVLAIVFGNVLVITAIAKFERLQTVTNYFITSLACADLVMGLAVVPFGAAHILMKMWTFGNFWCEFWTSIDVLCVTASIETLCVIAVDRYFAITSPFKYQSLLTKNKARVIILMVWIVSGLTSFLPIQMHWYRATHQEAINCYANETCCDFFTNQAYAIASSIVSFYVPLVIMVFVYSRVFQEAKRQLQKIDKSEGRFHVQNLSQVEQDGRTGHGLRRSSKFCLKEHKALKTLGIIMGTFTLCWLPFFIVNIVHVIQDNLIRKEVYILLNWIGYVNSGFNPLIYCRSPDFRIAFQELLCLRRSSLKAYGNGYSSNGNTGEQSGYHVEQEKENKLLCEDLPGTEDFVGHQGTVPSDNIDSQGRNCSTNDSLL
Procedure, shortened: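 Cells (CHO, stable ADRB2 overexpression) incubated 18-20hr at 37C; compounds added from DMSO; agonist mix (1nM isoproterenol, 100uM IBMX, 25uM Ro-20-1724) added; 0.5hr RT; d2-cAMP and anti-cAMP-cryptate added; 1hr RT; 665/615 nm read.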

[15] = biological target: Beta-2 adrenergic receptor (Homo sapiens) (UniProt P07550); experiment: Adrenergic beta2 receptor (ADRB2) small molecule agonists, cell-based qHTS assay (AID 1963593);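 note: CHO cells stably overexpressing human ADRB2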
Procedure, shortened: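 CHO cells stably over-expressing ADRB2 were plated overnight at 37C, then dosed with compounds plus a stimulation mix containing 100uM IBMX and 25uM Ro-20-1724 for 0.5hr at room temperature. cAMP was measured by HTRF competition, 1hr.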

[16] = biological target: D(2) dopamine receptor (Homo sapiens) (UniProt P14416); experiment: Dopamine D2 receptor (DRD2) small molecule agonists, cell-based qHTS assay (AID 1963594); note: nearly all actives have a fitted effect of over 35% in size
D(2) dopamine receptor (Homo sapiens), sequence (P14416 whole entry, looked up): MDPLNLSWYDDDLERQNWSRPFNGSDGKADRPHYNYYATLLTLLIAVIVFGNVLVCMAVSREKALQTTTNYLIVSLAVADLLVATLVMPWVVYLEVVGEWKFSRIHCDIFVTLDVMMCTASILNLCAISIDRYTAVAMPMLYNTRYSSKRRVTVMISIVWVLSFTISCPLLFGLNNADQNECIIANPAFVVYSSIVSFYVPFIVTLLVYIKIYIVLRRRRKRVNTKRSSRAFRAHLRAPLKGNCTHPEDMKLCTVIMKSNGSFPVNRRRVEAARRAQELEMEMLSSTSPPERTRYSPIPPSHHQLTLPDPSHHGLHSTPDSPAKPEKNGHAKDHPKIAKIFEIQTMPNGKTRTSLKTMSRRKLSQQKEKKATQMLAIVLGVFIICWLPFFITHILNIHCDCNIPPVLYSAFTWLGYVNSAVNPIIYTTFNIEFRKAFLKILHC
Procedure, shortened: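 HEK293 cells stably expressing DRD2 were cultured 24 h at 37 C, then given Ro20-1724 (0.1 mM final) and compounds for 10 min at room temperature. NKH477 (200nM) was then added for 30 min. cAMP was read by HTRF.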

[17] = biological target: D(2) dopamine receptor (Homo sapiens) (UniProt P14416); experiment: Dopamine D2 receptor (DRD2) small molecule antagonists, cell-based qHTS assay (AID 1963595; active = well fitted inhibition curve with a large enough effect in the signal ratio in the repeat runs, with a control signal flat; the % refers to the signal ratio; note: potency is the fitted concentration of half-maximal effect)
Procedure, shortened: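 Antagonist mode in DRD2-HEK293 cells: after compound addition with 0.1 mM Ro20-1724, cells received quinpirole (12 nM) and NKH477 (200 nM) for 30 min at room temperature; HTRF cAMP read after 1 h detection.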

[18] = cAMP Responsive Elements (CRE) small molecule agonists, cell-based qHTS assay (AID 1963590)
Procedure, shortened: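 CRE-bla HEK 293T cells, 2,000/well in DMEM with 10% dialyzed FBS and 25 mM HEPES, pre-incubated 18 h at 37 C, then exposed to compound 3 h at 37 C. Beta-lactamase reporter read with LiveBLAzer B/G FRET substrate after 2 h at room temperature.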

[19] = cAMP Responsive Elements (CRE) small molecule antagonists, cell-based qHTS assay (AID 1963591; active = well fitted inhibition curve with a large enough effect in the signal ratio in the repeat runs, not every such curve was filed as active; the % refers to the signal ratio)
Procedure, shortened: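 CRE-bla HEK293T cells plated 18 h, then given compound plus NKH477 at 0.25 uM final for 3 h at 37C. Beta-lactamase reporter read with LiveBLAzer B/G FRET substrate after 2 h at room temperature.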

[20] = p53 small molecule agonists, cell-based qHTS assay with rat liver microsomes (AID 1963578)
Procedure, shortened: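 Metabolic activation is supplied by rat liver microsomes with NADPH (each 0.5 mg/mL final). p53RE-bla cells incubate with compound 16 h at 37 C; reporter activity is measured by LiveBLAzer fluorescence.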

Measured: Potency

Cc1ccc([N+](=O)[O-])cc1
not listed: [18] | [19] | [20]
inactive: all other assays above

ClCC(Cl)CCl
not listed: [15] | [20]
inactive: all other assays above

CCOP(=S)(OCC)O/N=C(\C#N)c1ccccc1
not listed: [6] | [20]
inactive: all other assays above

CCCCSP(=O)(SCCCC)SCCCC
not listed: [15] | [20]
inactive: all other assays above

OC(Cc1ccccc1Cl)(Cn1cncn1)C1(Cl)CC1 (stereo not drawn)
not listed: [12] | [15] | [20]
inactive: all other assays above

CCOC(=O)CC(SP(=S)(OC)OC)C(=O)OCC (stereo not drawn)
active: [2] 24.3 µM
not listed: [12] | [20]
inactive: all other assays above

CC1(C)C(C=C(Cl)Cl)C1C(=O)OC(C#N)c1ccc(F)c(Oc2ccccc2)c1 (stereo not drawn)
not listed: [8] | [9] | [15]
inactive: all other assays above

Cc1ccc(N)cc1C
active: [2] 9.77 µM
not listed: [15]
inactive: all other assays above

CNC(=S)S
inactive: all assays above

CNC(=O)NC(O)C(Cl)(Cl)Cl (stereo not drawn)
not listed: [8] | [11] | [17]
inactive: all other assays above

c1ccc(NNc2ccccc2)cc1
active: [2] 55 µM
inactive: all other assays above

CN(C)CCC#N
not listed: [15] | [17]
inactive: all other assays above

FC(F)(F)c1ccc(Cl)cc1
not listed: [9] | [18]
inactive: all other assays above

C#CCOS(=O)OC1CCCCC1Oc1ccc(C(C)(C)C)cc1 (stereo not drawn)
active: [2] 19.4 µM and 19.3 µM
inactive and 54.5 µM (active): [17]
68.7 µM (active) and inactive: [1]
not listed: [9] | [18] | [19]
inactive: all other assays above

Cc1ccc(N)cc1N
active: [2] 26.6 µM and 30.6 µM
not listed: [11] | [13] | [14] | [15]
inactive: all other assays above
